Assay results published in the supplement of paper PMC8728848.
Only a selection was taken, and the strongest signals are over-represented in it overall.

How the values were obtained:
Assay in all cases: glycan array binding signal (z-score within array); higher = stronger binding
Settings in all cases: glycan notation: IUPAC condensed, linker removed
[1] = biological target: Fuc(a1-2)Gal(b1-3)GlcNAc(b1-3)[Gal(b1-4)GlcNAc(b1-6)]Gal(b1-4)Glc
In short: (§1)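 Glycan array data were curated from 3228 arrays in the Consortium for Functional Glycomics database and kept only where the protein sequence was available. Glycan names were converted to IUPAC-condensed notation, and columns mapping to the same glycan were averaged. The binding signal is a within-array Z-score, averaged across arrays of the same protein sequence at different concentrations or buffers and across linkers. Negative Z-scores can be read as non-binding.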

[2] = biological target: Fuc(a1-2)Gal(b1-3)GlcNAc(b1-3)[Neu5Ac(a2-6)Gal(b1-4)GlcNAc(b1-6)]Gal(b1-4)Glc
In short: as §1

Fuc(a1-2)Gal(b1-4)Glc = biological target: Fuc(a1-2)Gal(b1-4)Glc
In short: as §1

[3] = biological target: Fuc(a1-2)Gal(b1-4)GlcNAc(b1-3)Gal(b1-4)GlcNAc(b1-3)Gal(b1-4)GlcNAc
In short: as §1

Fuc(a1-2)[Gal(a1-3)]Gal = biological target: Fuc(a1-2)[Gal(a1-3)]Gal
In short: as §1

[4] = biological target: Fuc(a1-2)[Gal(a1-3)]Gal(b1-3)GlcNAc(b1-6)GalNAc
In short: as §1

[5] = biological target: Fuc(a1-2)[Gal(a1-3)]Gal(b1-4)GlcNAc(b1-6)GalNAc
In short: as §1

[6] = biological target: Fuc(a1-2)[GalNAc(a1-3)]Gal(b1-3)GlcNAc(b1-2)Man(a1-3)[Fuc(a1-2)[GalNAc(a1-3)]Gal(b1-3)GlcNAc(b1-2)Man(a1-6)]Man(b1-4)GlcNAc(b1-4)[Fuc(a1-6)]GlcNAc
In short: as §1

[7] = biological target: Fuc(a1-2)[GalNAc(a1-3)]Gal(b1-4)GlcNAc(b1-3)[Fuc(a1-2)[GalNAc(a1-3)]Gal(b1-4)GlcNAc(b1-6)]GalNAc
In short: as §1

[8] = biological target: Fuc(a1-3)[GalNAc(b1-4)]GlcNAc
In short: as §1

Fuc(a1-4)GlcNAc = biological target: Fuc(a1-4)GlcNAc
In short: as §1

Gal(a1-3)Gal(b1-4)GlcNAc = biological target: Gal(a1-3)Gal(b1-4)GlcNAc
In short: as §1

[9] = biological target: Gal(a1-3)[Gal(a1-4)]Gal(b1-4)GlcNAc
In short: as §1

[10] = biological target: Gal(b1-3)GlcNAc(b1-3)Gal(b1-4)Glc
In short: as §1

[11] = biological target: Gal(b1-3)GlcNAc(b1-3)Gal(b1-4)[Fuc(a1-3)]GlcNAc
In short: as §1

[12] = biological target: Gal(b1-3)[Fuc(a1-4)]GlcNAc(b1-2)Man
In short: as §1

[13] = biological target: Gal(b1-3)[GlcNAc(b1-6)]GalNAc
In short: as §1

[14] = biological target: Gal(b1-4)GalNAc(a1-3)[Fuc(a1-2)]Gal(b1-4)GlcNAc
In short: as §1

[15] = biological target: Gal(b1-4)GlcNAc(b1-2)Man(a1-3)[GlcNAc(b1-4)][Gal(b1-4)GlcNAc(b1-2)Man(a1-6)]Man(b1-4)GlcNAc(b1-4)GlcNAc
In short: as §1

[16] = biological target: Gal(b1-4)GlcNAc(b1-3)Gal(b1-4)GlcNAc(b1-3)Gal(b1-4)GlcNAc(b1-3)Gal(b1-4)GlcNAc(b1-3)Gal(b1-4)GlcNAc(b1-2)[Gal(b1-4)GlcNAc(b1-3)Gal(b1-4)GlcNAc(b1-3)Gal(b1-4)GlcNAc(b1-3)Gal(b1-4)GlcNAc(b1-3)Gal(b1-4)GlcNAc(b1-6)]Man(a1-6)[Gal(b1-4)GlcNAc(b1-3)Gal(b1-4)GlcNAc(b1-3)Gal(b1-4)GlcNAc(b1-3)Gal(b1-4)GlcNAc(b1-3)Gal(b1-4)GlcNAc(b1-2)Man(a1-3)]Man(b1-4)GlcNAc(b1-4)[Fuc(a1-6)]GlcNAc
In short: as §1

[17] = biological target: Gal(b1-4)GlcNAc(b1-3)Gal(b1-4)GlcNAc(b1-6)[Gal(b1-3)]GalNAc
In short: as §1

Gal3S4S(b1-4)GlcNAc = biological target: Gal3S4S(b1-4)GlcNAc
In short: as §1

Gal3S6S(b1-4)GlcNAc = biological target: Gal3S6S(b1-4)GlcNAc
In short: as §1

Gal4S(b1-4)GlcNAc = biological target: Gal4S(b1-4)GlcNAc
In short: as §1

[18] = biological target: GalNAc3S(b1-4)[Fuc(a1-3)]GlcNAc
In short: as §1

[19] = biological target: GlcNAc(b1-2)[GlcNAc(b1-4)]Man(a1-3)[GlcNAc(b1-2)Man(a1-6)]Man(b1-4)GlcNAc(b1-4)GlcNAc
In short: as §1

[20] = biological target: GlcNAc(b1-2)[GlcNAc(b1-4)]Man(a1-3)[GlcNAc(b1-4)][GlcNAc(b1-2)Man(a1-6)]Man(b1-4)GlcNAc(b1-4)GlcNAc
In short: as §1

[21] = biological target: GlcNAc(b1-2)[GlcNAc(b1-4)]Man(a1-3)[GlcNAc(b1-4)][GlcNAc(b1-2)[GlcNAc(b1-6)]Man(a1-6)]Man(b1-4)GlcNAc(b1-4)GlcNAc
In short: as §1

[22] = biological target: GlcNAc(b1-2)[GlcNAc(b1-4)]Man(a1-3)[GlcNAc(b1-4)][GlcNAc(b1-2)[GlcNAc(b1-6)]Man(a1-6)]Man(b1-4)GlcNAc(b1-4)[Fuc(a1-6)]GlcNAc
In short: as §1

[23] = biological target: GlcNAc(b1-3)Gal(b1-4)GlcNAc(b1-2)[GlcNAc(b1-3)Gal(b1-4)GlcNAc(b1-6)]Man(a1-6)[GlcNAc(b1-3)Gal(b1-4)GlcNAc(b1-2)Man(a1-3)]Man(b1-4)GlcNAc(b1-4)GlcNAc
In short: as §1

[24] = biological target: GlcNAc(b1-3)Gal(b1-4)GlcNAc(b1-3)Gal(b1-4)GlcNAc(b1-2)[GlcNAc(b1-3)Gal(b1-4)GlcNAc(b1-3)Gal(b1-4)GlcNAc(b1-6)]Man(a1-6)[GlcNAc(b1-3)Gal(b1-4)GlcNAc(b1-3)Gal(b1-4)GlcNAc(b1-2)Man(a1-3)]Man(b1-4)GlcNAc(b1-4)[Fuc(a1-6)]GlcNAc
In short: as §1

[25] = biological target: GlcNAc(b1-4)GlcNAc(b1-4)GlcNAc
In short: as §1

[26] = biological target: Kdn(a2-3)Gal(b1-4)[Fuc(a1-3)]GlcNAc
In short: as §1

[27] = biological target: Man(a1-2)Man(a1-6)[Man(a1-3)]Man(a1-6)[Man(a1-2)Man(a1-2)Man(a1-3)]Man
In short: as §1

[28] = biological target: Man(a1-3)[Man(a1-6)]Man(a1-6)[Man(a1-3)]Man
In short: as §1

[29] = biological target: Neu5Ac(a2-3)Gal(b1-3)GlcNAc(b1-3)GalNAc
In short: as §1

[30] = biological target: Neu5Ac(a2-3)Gal(b1-3)[Fuc(a1-4)]GlcNAc(b1-3)Gal(b1-3)[Fuc(a1-4)]GlcNAc
In short: as §1

[31] = biological target: Neu5Ac(a2-3)Gal(b1-4)GlcNAc(b1-2)[Neu5Ac(a2-3)Gal(b1-4)GlcNAc(b1-4)]Man(a1-3)[GlcNAc(b1-4)][Neu5Ac(a2-3)Gal(b1-4)GlcNAc(b1-2)[Neu5Ac(a2-3)Gal(b1-4)GlcNAc(b1-6)]Man(a1-6)]Man(b1-4)GlcNAc(b1-4)GlcNAc
In short: as §1

[32] = biological target: Neu5Ac(a2-3)Gal(b1-4)[Fuc(a1-3)]GlcNAc(b1-3)GalNAc
In short: as §1

Neu5Ac(a2-3)GalNAc = biological target: Neu5Ac(a2-3)GalNAc
In short: as §1

[33] = biological target: Neu5Ac(a2-3)[GalNAc(b1-4)]Gal(b1-4)Glc
In short: as §1

[34] = biological target: Neu5Ac(a2-6)Gal(b1-4)GlcNAc(b1-2)Man(a1-3)[GlcNAc(b1-4)][Neu5Ac(a2-6)Gal(b1-4)GlcNAc(b1-2)Man(a1-6)]Man(b1-4)GlcNAc(b1-4)GlcNAc
In short: as §1

[35] = biological target: Neu5Ac(a2-6)Gal(b1-4)GlcNAc(b1-2)[Neu5Ac(a2-6)Gal(b1-4)GlcNAc(b1-4)]Man(a1-3)[GlcNAc(b1-4)][Neu5Ac(a2-6)Gal(b1-4)GlcNAc(b1-4)Man(a1-6)]Man(b1-4)GlcNAc(b1-4)GlcNAc
In short: as §1

[36] = biological target: Neu5Ac(a2-6)Gal(b1-4)GlcNAc(b1-3)Gal(b1-4)GlcNAc(b1-2)Man(a1-3)[Neu5Ac(a2-6)Gal(b1-4)GlcNAc(b1-3)Gal(b1-4)GlcNAc(b1-2)Man(a1-6)]GalNAc
In short: as §1

[37] = biological target: Neu5Ac(a2-6)Gal(b1-4)GlcNAc(b1-3)Gal(b1-4)GlcNAc(b1-3)Gal(b1-4)GlcNAc
In short: as §1

[38] = biological target: Neu5Ac(a2-6)Gal(b1-4)GlcNAc(b1-3)GalNAc
In short: as §1

[39] = biological target: Neu5Ac(b2-6)Gal(b1-4)GlcNAc
In short: as §1

B1: SP8524D-bot-399-27-399 (Bacteroides ovatus) (protein)
chain: DAKYDTLDTHAYIEEALSSTSQKVTVQATGESFTTLNVHLSNLSSTDNHYKLVTDQSVLDTYNHINGTGYIMLPKDYYTLPETITVKAGQYAADALSIALKAFSQEMMKSGESYALPVKLVLQDGSISPMENTGTFVILAESIIEFSAPMFVGAPSLKANKFTESPETYSQYTIEVRFQVANTADRDRAVFKNGGDDANFILLRFEDPQSDNENYKAHSLVQIVGRNRLYLNPSNSFKPNEWQHLALVCDGSNYRLYINGVDSGVLSIPTGATTFSDVNWFCLGDDSYSRWGNCKILMSEARIWSVVRSASQIQNNMTQVSPKSVGLEAYWRFNEGQGNVFEDATGKGHTLTTSATPTWIDGILSTDKSTEWK
glycan array binding signal (z-score) [1]: -0.119 | glycan array binding signal (z-score) [2]: -0.348 | glycan array binding signal (z-score) (Fuc(a1-2)Gal(b1-4)Glc): -0.082 | glycan array binding signal (z-score) [3]: -0.049 | glycan array binding signal (z-score) (Fuc(a1-2)[Gal(a1-3)]Gal): 1.34 | glycan array binding signal (z-score) [4]: -0.387 | glycan array binding signal (z-score) [5]: -0.255 | glycan array binding signal (z-score) [6]: -0.246 | glycan array binding signal (z-score) [7]: -0.238 | glycan array binding signal (z-score) [8]: 1.02 | glycan array binding signal (z-score) (Fuc(a1-4)GlcNAc): 6.02 | glycan array binding signal (z-score) (Gal(a1-3)Gal(b1-4)GlcNAc): -0.463 | glycan array binding signal (z-score) [9]: 3.56 | glycan array binding signal (z-score) [10]: -0.359 | glycan array binding signal (z-score) [11]: -0.174 | glycan array binding signal (z-score) [12]: 0.35 | glycan array binding signal (z-score) [13]: -0.01 | glycan array binding signal (z-score) [14]: 0.229 | glycan array binding signal (z-score) [15]: -0.382 | glycan array binding signal (z-score) [16]: 1.02 | glycan array binding signal (z-score) [17]: 0.317 | glycan array binding signal (z-score) (Gal3S4S(b1-4)GlcNAc): -0.075 | glycan array binding signal (z-score) (Gal3S6S(b1-4)GlcNAc): 0.506 | glycan array binding signal (z-score) (Gal4S(b1-4)GlcNAc): 0.045 | glycan array binding signal (z-score) [18]: 0.563 | glycan array binding signal (z-score) [19]: 16.1 | glycan array binding signal (z-score) [20]: 8.43 | glycan array binding signal (z-score) [21]: 12.1 | glycan array binding signal (z-score) [22]: 2.04 | glycan array binding signal (z-score) [23]: 0.455 | glycan array binding signal (z-score) [24]: 1.11 | glycan array binding signal (z-score) [25]: -0.187 | glycan array binding signal (z-score) [26]: 0.119 | glycan array binding signal (z-score) [27]: -0.455 | glycan array binding signal (z-score) [28]: 0.159 | glycan array binding signal (z-score) [29]: -0.628 | glycan array binding signal (z-score) [30]: 0.014 | glycan array binding signal (z-score) [31]: -0.648 | glycan array binding signal (z-score) [32]: 0.96 | glycan array binding signal (z-score) (Neu5Ac(a2-3)GalNAc): -0.038 | glycan array binding signal (z-score) [33]: 0 | glycan array binding signal (z-score) [34]: 0.589 | glycan array binding signal (z-score) [35]: 0.44 | glycan array binding signal (z-score) [36]: 0.437 | glycan array binding signal (z-score) [37]: -0.075 | glycan array binding signal (z-score) [38]: -0.138 | glycan array binding signal (z-score) [39]: -0.048
